The list is not random: actives were taken first. Their share in the collection is about 19%.
ELG1 repair inh – inhibitors of ELG1-dependent DNA repair in HEK293T cells; HEK293T ELG1-luciferase reporter, luminescence, 16 h; DNA damage induced by 5-fluorouridine; hit rate 2.3% among 330,000; Potency, µM (top dose mostly 46.1 µM), for inactives: at the highest dose activity change, negative = inhibition, hits mostly inhibitors; AID 504467; note: potency is the fitted concentration of half-maximal effect; nearly all actives have a fitted effect of over 55% in size
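Step one: seed 2,000 cells per well. Step two: pin-transfer compound or DMSO alongside 5-fluorouridine. Step three: incubate 16 hr, 37 °C, 5% CO2. Step four: add ONE-Glo, wait 30 min, read luminescence.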
HT1080NT lethal – kills 2HG-producing HT-1080-NT fibrosarcoma cells; HT-1080-NT fibrosarcoma viability, CellTiter-Glo ATP luminescence, 48 h; Potency, µM (doses to about 46.1 µM), without a hit: at the highest dose activity, negative = less viability, usual class: cytotoxic; hit rate 1.6% among 360,000;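 note: NT is the 2HG producing partner of a matched IDH1 knockdown line; potency is the fitted concentration of half-maximal effect; 0% = DMSO-treated cells and -100% = media-only wells without cells; nearly all actives have a fitted effect of over 55% in size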
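HT-1080-NT fibrosarcoma cells (2HG-overproducing), 750 cells/well in RPMI with 5% FBS, dosed after 2 h and incubated 48 h at 37C. CellTiter-Glo luminescence normalized to DMSO and no-cell wells; concentration-response curves fitted and classed.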
DT40 TDP1 CPT – growth inhibition of DT40 Tdp1-/-;hTDP1 cells with camptothecin (screen for TDP1 inhibitors). chicken DT40 Tdp1-/-;hTDP1 cells + 20 nM CPT, ATP luminescence, 48 h. Potency, µM (titrated, usually from 46.2 µM), without a hit: at the highest dose activity change, negative = growth inhibition, hits mostly inhibitors. hit rate 12% among 420,000. AID 686979; note: potency is the fitted concentration of half-maximal effect; nearly all actives have a fitted effect of over 55% in size
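Chicken DT40 Tdp1-/- cells stably complemented with human TDP1 were seeded at 400 cells/well in medium containing 20 nM camptothecin, exposed to pin-transferred compounds, and grown at 37 °C for at least 48 hr. Viability was read as ATP luminescence.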
DT40 TDP1 no CPT – qHTS for Inhibitors of human tyrosyl-DNA phosphodiesterase 1 (TDP1): qHTS in cells in absence of CPT; DT40 Tdp1-/- hTDP1 cells, no CPT, ATP luminescence, 48 h; Potency, µM (top dose mostly 46.2 µM), inactives show at the top dose activity change, negative = growth inhibition, actives largely listed as inhibitors; hit rate 15% among 420,000; AID 686978, 2013; note: potency is the fitted concentration of half-maximal effect; nearly all actives have a fitted effect of over 55% in size
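A cellular qHTS used chicken DT40 cells lacking endogenous Tdp1 but carrying stably transfected human TDP1. Compounds were applied without camptothecin, and cell growth kinetics were judged by ATP-dependent luminescence after ≥48 hr.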
IL1B secr inh – inhibitors of inflammasome signaling (IL-1 beta secretion); hit rate 4.7% among 360,000; THP-1 LPS/ATP IL-1B secretion, AlphaLISA, 16 h; hits give low values; activity change, % at 57.5 µM; in the data active = activity change below about -50%; inconclusive = mostly about -30% to -49%
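Secreted IL-1B measured by AlphaLISA bead assay after 16 h compound exposure of THP-1 cells; compounds (final up to 57.5 uM) added 1 h before LPS (250 ng/mL) and ATP (1.25 mM) stimulation; lower signal means less secretion.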
HT1080 IDH1KD tx – toxicity to HT-1080 IDH1 knockdown cells (counter line); HT-1080 IDH1 knockdown viability, ATP luminescence, 48 h; hit rate 2% among 360,000; Potency, µM (highest dose often 46.1 µM), for inactives: at the highest dose activity, negative = toxicity, hits mostly cytotoxic;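 note: potency is the fitted concentration of half-maximal effect; 0% = DMSO wells and -100% = cell-free medium wells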
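Knockdown cells (IDH1KD HT-1080) received compounds 2 h after plating at 750 cells/well and were kept 48 h at 37 °C in 5% FBS RPMI. A CellTiter-Glo luminescence read gave % activity for curve fitting.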
* marks the source's active call; other numbers are inactive results; ? = inconclusive; / = no result given; [ ] = dose if it differs, or a comment. Unless noted, calls come from the whole dose curve; as a rule, active = well fitted curve in the direction sought with a large enough effect; inconclusive = small, poorly fitted or top-dose-only effect, or another doubt; inactive = no such curve, though single readings can be large; an effect the other way counts as inactive or inconclusive. Unless noted, % is set by controls: 0 for no effect and ±100 for the full control effect.

SMILES	ELG1 repair inh	HT1080NT lethal	DT40 TDP1 CPT	DT40 TDP1 no CPT	IL1B secr inh	HT1080 IDH1KD tx
O=C(c1cc2nc(-c3ccco3)cc(C(F)(F)F)n2n1)N1CCc2ccccc2C1	-15%	-4%	?	23µM*	6	-8%
O=c1nc2ccc(Cl)cn2c2ccc(S(=O)(=O)N3CCOCC3)cc12	12%	10%	2%	-13%	-4	1%
CCCCC1=CC2=CC(=O)C(C)(OC(=O)CC)C(=O)C2=CN1CCc1ccc(Br)cc1 (configuration not stated)	13%	3%	?	?	22	0%
CCN(CC)C(=O)C1CCN(S(=O)(=O)c2ccc3oc4ccccc4c3c2)CC1	?	-7%	21µM*	16µM*	?	-4%
O=C(CN1CCN(Cc2ccc(F)cc2)C1=O)NCc1ccccc1	/	/	-7%	4%	/	/
CCOc1ccc(CCN2C(=O)C(=O)N([C@@H](Cc3ccccc3)CN3CCC[C@H]3CN3C(=O)C(=O)NC[C@@H]3Cc3ccccc3)C[C@@H]2Cc2ccc(O)cc2)cc1	/	?	?	?	-64*	?
Cc1cccc(NC(=O)C2CCCN(c3ncnc4c3nc3n4CCCCC3)C2)n1 (configuration not stated)	?	-5%	10µM*	7.3µM*	-12	-10%
COc1ccc(NC(=O)CCCS(=O)(=O)c2nc(-c3ccccc3OC)cc(C(F)(F)F)n2)c(OC)c1	/	/	-10%	-20%	/	/
Cc1ccc(C)c(-n2nnc(-c3nc(-c4ccccc4C)no3)c2C)c1	/	/	16µM*	15µM*	/	/
COCc1cc(=O)[nH]c(Nc2nc(C)c3ccccc3n2)n1	-27%	?	21µM*	16µM*	-65*	?
COc1ccc(-c2noc(-c3cccnc3NCc3ccco3)n2)cc1	/	/	-20%	?	/	/
Cc1ccc(C)c(S(=O)(=O)N2CCC3(CC2)OCCN3S(=O)(=O)c2cccs2)c1	?	13%	?	?	-8	20%
O=C(NCCN1CCN(Cc2ccc([N+](=O)[O-])cc2)CC1)C(=O)Nc1ccccc1	10%	4%	-17%	-8%	25	6%[9.24 µM]
CC1CCCCC1NC(=O)COC(=O)c1ccc2c(c1Cl)C(=O)c1ccccc1C2=O (configuration not stated)	?	25%	-4%	4%	19	23%
CC(C)C(NC(=O)c1ccccc1NC(=O)c1ccccc1)C(=O)NCCCn1ccnc1 (configuration not stated)	9%	-6%	5%	-6%	-12	6%
CC(C)CC1Nc2ncnc(N3CCN(c4ccccc4)CC3)c2N(Cc2ccccc2)C1=O (configuration not stated)	?	-27%	16µM*	15µM*	-20	-4%
CC(C)(C)c1ccc(C(=O)N2CCC(C(=O)NCCC3=CCCCC3)CC2)cc1	-5%	-28%	?	18µM*	-4	?
CCN(c1ccc(C)cc1)S(=O)(=O)c1nnc(NC(=O)c2ccco2)s1	1%	-15%	-24%	-20%	12	-14%
COc1ccc(NC(=O)c2cc(C)nc3c2c(C)nn3-c2ccc(C)cc2)cc1OC	/	/	?	15µM*	/	/
COc1ccccc1C1=NNC(=Nc2cccc(S(=O)(=O)N(C)C)c2)SC1	?	?	?	?	-72*	?
CCN1C(=O)C(CC(=O)Nc2ccc(F)cc2)N(Cc2ccc3c(c2)OCO3)C1=S (configuration not stated)	?	?	?	?	-60*	-28%
CCOC(=O)C1CCCN(C(=O)CNC(=O)c2ccc(Br)o2)C1 (configuration not stated)	17%	-1%[9.24 µM]	-13%	11%	-11	11%
Cc1cc2ccccc2n2c(SCC(=O)NCC3CCCO3)nnc12 (configuration not stated)	1%	4%	0%	0%	-23	15%
CSc1ncc(C(=O)Nc2cccc(Cl)c2C)c(-c2ccccc2)n1	/	/	-16%	?	/	/
COc1ccc2nc(SCC(=O)NCc3ccc(F)cc3)[nH]c2c1	-13%	11%	?	?	4	-2%
SMILES	ELG1 repair inh	HT1080NT lethal	DT40 TDP1 CPT	DT40 TDP1 no CPT	IL1B secr inh	HT1080 IDH1KD tx
CCNC(=O)C1(C)CCCN1Cc1ccccc1Cl (configuration not stated)	/	27%	23µM*	?	0	20%
CN(Cc1nccn1C)C(=O)C1CCC(=O)N(CCc2ccc(Cl)cc2)C1 (configuration not stated)	1%	13%	3%	-6%	-1	12%
Cc1cccc(-c2nc(CN3CCCC(C(=O)NCc4ccc(Cl)cc4)C3)c(C)o2)c1 (configuration not stated)	/	/	-86%	7.3µM*	/	/
Cc1ccc(C(=O)NS(=O)(=O)c2ccccc2)cc1	-5%	-1%	8%	-7%	0	2%
O=C(c1ccoc1)N1CCCC(N2CCN(c3cccc(Cl)c3)CC2)C1 (configuration not stated)	-2%	12%	?	-26%	8	16%
CC(=O)Nc1ccc(S(=O)(=O)NC2=C(N3CCN(Cc4ccccc4)CC3)C(=O)c3ccccc3C2=O)cc1	?	?	10µM*	?	-10	?
Cc1ccc(S(=O)(=O)CCC(=O)OCC(=O)Nc2ccc(N3CCOCC3)cc2)cc1	12%	7%	-6%	9%	1	15%
CCOc1ccc(CONS(=O)(=O)c2ccc(NC(C)=O)cc2)cc1Cl	-19%	-7%	?	9.2µM*	-9	-17%
COc1ccc(-c2nc(CCNC(=O)c3cccs3)cs2)cc1	21µM*	7%	16µM*	21µM*	0	1%
COc1ccc(CNC(=O)C2CCCN2CCc2ccccc2)cc1OC (configuration not stated)	?	1%	?	?	?	-9%
CCC1CCC(N2CCN(c3ccc([N+](=O)[O-])cc3)CC2)CC1 (configuration not stated)	-26%	-29%	?	?	-60*	?
CCCCNC(=O)c1nc(C2CCN(S(=O)(=O)c3ccc(S(C)(=O)=O)cc3)CC2)oc1-c1ccccc1	/	-2%	5.8µM*	13µM*	-26	2%
CCOc1ccccc1N(CC(=O)Nc1cc(OC)ccc1OC)S(=O)(=O)c1ccccc1	?	-4%	?	?	6	-9%

Screening data: PubChem BioAssay, National Center for Advancing Translational Sciences (NCATS)
